C diff growth – blocks growth of Clostridium difficile; Clostridium difficile clinical isolate growth, OD600, 24 h; active compounds read low; growth activity, negative = inhibition, % at 16 µg/mL (by protocol); 0.25% of 86,000 active; AID 1259249;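 active = mean growth activity at or below -80% and every replicate also at or below -80%; inconclusive = mean at or below -80% but some replicate above -80%; inactive = mean growth activity above -80%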
T cruzi growth-1 – blocks T. cruzi growth in NIH3T3 culture. inhibition, % at 8.34 µM. 5.9% of 77,000 active. AID 624255. T. cruzi beta-gal in NIH3T3, GalScreen luminescence, 90 h;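 active = mean inhibition above about 93%, with at least 55% of replicates each passing it, limit read from the data, passing the limit was not always enough; inconclusive = only one of those two conditions holds; inactive = neither condition holds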
Pf Dd2 inh – blocks growth of Plasmodium falciparum Dd2 parasites. activity change, % at 10 µM. P. falciparum Dd2 growth, SYBR Green, 72 h; active compounds read low. 2.3% of 94,000 active; in the data active = activity change below about -80%; inconclusive = no clear call, values can overlap the other calls
T cruzi growth-2 – Trypanosoma cruzi proliferation inhibition | shares compounds with T cruzi growth-1 | T. cruzi beta-gal in NIH3T3, GalScreen luminescence, 90 h | 72% of 5,600 active | inhibition, % at 8.35 µM | AID 651739;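 active = mean replicate inhibition above about 95% and at least 55% of replicates individually reaching it, limit read from the data; inconclusive = only one of the two criteria is met; inactive = neither criterion is met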
T cruzi growth-3 – blocks T. cruzi growth in NIH3T3 host cells; shares compounds with T cruzi growth-1; T. cruzi beta-gal in NIH3T3, GalScreen luminescence, 90 h; inhibition, % at 2.09 µM; 21% of 5,600 active;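 active = mean inhibition above about 95%, with at least 55% of replicates also reaching it, limit read from the data; inconclusive = meets just one of the two conditions; inactive = meets neither condition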
3T3 cytotox – kills mouse NIH/3T3 fibroblasts; NIH/3T3 viability, CellTiter-Glo ATP luminescence, 90 h; shares compounds with T cruzi growth-1; 14% of 5,600 active; AID 651742; cytotoxicity (signal decrease), % at 8.35 µM;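 active = mean signal decrease across replicates above about 35% based on untreated-well scatter, with enough replicates individually passing, limit read from the data; inconclusive = no rule stated though some were filed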
3T3 cytotox 2 – NIH/3T3 (mouse) viability loss | shares compounds with T cruzi growth-1 | 56% of 5,600 active | inhibition, % at 24.9 µM | NIH/3T3 viability, CellTiter-Glo ATP luminescence, 90 h;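 active = mean loss of cell viability signal at or above a set limit, and enough replicates individually reaching it; inconclusive = meets only the mean limit or only the replicate share; inactive = meets neither condition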
Large screens that a line does not name were inactive (follow-up assays come after a bar, where shown). A selection: hits, their analogues and other compounds. The true share with any hit is near 6.8%.

CC(C)C#Cc1cnc2c(c1)C(=O)N([C@@H](C)CO)C[C@H](C)[C@@H](CN(C)C(=O)c1cnccn1)O2	none
C[C@H]1CN([C@@H](C)CO)S(=O)(=O)c2ccc(C#CC3CC3)cc2O[C@H]1CN(C)C(=O)c1ccccn1	none
Cc1cccc(-c2ccc([C@H]3[C@@H](CO)N4C(=O)CN(S(=O)(=O)c5cccc(F)c5)C[C@@H]34)cc2)c1	none (no result: T cruzi growth-1)
C[C@@H]1CN([C@H](C)CO)C(=O)c2cc(NC(=O)c3ccccc3)ccc2O[C@@H](C)CCCCO[C@@H]1CN(C)Cc1ccc(C(=O)O)cc1	none
CN1c2ccc(Br)cc2[C@H]2[C@H](CCN2S(=O)(=O)c2ccc(F)cc2)[C@H]1CO	none
OC[C@H]1[C@H](c2ccc(/C=C/c3ccccc3)cc2)[C@@H]2CN(Cc3cccnc3)CCCCN12	T cruzi growth-1 104 | T cruzi growth-2 108 | T cruzi growth-3 inactive | 3T3 cytotox inactive | 3T3 cytotox 2 104
C[C@H]1CN([C@@H](C)CO)S(=O)(=O)c2ccc(C#Cc3ccc(F)cc3)cc2O[C@@H]1CN(C)C(=O)NC1CCCCC1	none
Cn1cnc(S(=O)(=O)N2CCCCN3[C@H](CO)[C@H](c4ccc(-c5ccccc5)cc4)[C@H]3C2)c1	T cruzi growth-1 inconclusive | T cruzi growth-2 inactive | T cruzi growth-3 inactive | 3T3 cytotox inactive | 3T3 cytotox 2 30
C[C@@H]1CN([C@H](C)CO)C(=O)c2cc(NC(=O)Nc3ccccc3)ccc2O[C@@H](C)CCCCO[C@H]1CN(C)C(=O)C1CCCCC1	none
C[C@@H]1CN([C@H](C)CO)S(=O)(=O)c2ccc(C#Cc3ccccc3F)cc2O[C@H]1CN(C)C(=O)Cc1ccccc1	T cruzi growth-1 122 | T cruzi growth-2 103 | T cruzi growth-3 inactive | 3T3 cytotox inactive | 3T3 cytotox 2 104
N#C[C@@H]1N[C@@H](CO)[C@@H]1c1ccc(C#Cc2ccc(F)cc2)cc1	T cruzi growth-1 103 | T cruzi growth-2 105 | T cruzi growth-3 inactive | 3T3 cytotox inactive | 3T3 cytotox 2 inactive
O=C(Nc1ccccc1)N1CC(=O)N2[C@H](CO)[C@H](c3ccc(C#CC4CCCC4)cc3)[C@H]2C1	none (no result: T cruzi growth-1)
CN(C)C(=O)c1cccc(-c2ccc([C@H]3[C@H](CO)N4CCCCN(C(=O)C5CCC5)C[C@@H]34)cc2)c1	T cruzi growth-1 102 | T cruzi growth-2 99 | T cruzi growth-3 inconclusive | 3T3 cytotox inactive | 3T3 cytotox 2 inactive
N#C[C@@H]1[C@@H](c2ccc(C3=CCCC3)cc2)[C@@H](CO)N1c1nc(-c2ccccc2)cs1	T cruzi growth-1 107.7 | T cruzi growth-2 96.5 | T cruzi growth-3 inactive | 3T3 cytotox inactive | 3T3 cytotox 2 inactive
C[C@@H]1CN([C@@H](C)CO)C(=O)Cc2cc(NC(=O)Cc3ccccc3)ccc2O[C@H]1CN(C)S(=O)(=O)c1cn(C)cn1	none
COc1ccc(NC(=O)N(C)C[C@@H]2OCCCC[C@H](C)Oc3ccc(NC(=O)Nc4ccc(C(F)(F)F)cc4)cc3C(=O)N([C@H](C)CO)C[C@@H]2C)cc1	none
COc1cccc(NC(=O)N2[C@H](CO)[C@@H](c3ccccc3)[C@H]2CNCC(C)C)c1	none
COc1cc(CN2CC3(CCN(C(C)=O)CC3)c3c([nH]c4cc(OC)ccc34)[C@H]2CO)cc(OC)c1	none (no result: T cruzi growth-1)
C[C@@H]1CN([C@H](C)CO)C(=O)c2cc(C#Cc3ccc(F)cc3)cnc2O[C@@H]1CN(C)S(C)(=O)=O	none
C[C@@H]1CCCCO[C@@H](CN(C)S(=O)(=O)c2ccc(F)cc2)[C@H](C)CN([C@@H](C)CO)C(=O)c2cc(NC(=O)NC3CCCCC3)ccc2O1	none
CN1C(=O)c2cc(NC(=O)Cc3cccs3)ccc2OC[C@@H]2O[C@H](CC(=O)N[C@H]3CCN(Cc4ccccc4)C3)CC[C@@H]21	none (no result: Pf Dd2 inh)
CCC(=O)Nc1ccc2c(c1)C(=O)N(C)[C@@H]1CC[C@@H](CC(=O)NCCOC)O[C@H]1CO2	none
C[C@@H]1CN([C@H](C)CO)C(=O)c2cc(N(C)C)ccc2O[C@@H](C)CCCCO[C@@H]1CN(C)Cc1ccc2c(c1)OCO2	T cruzi growth-1 102 | T cruzi growth-2 inactive | T cruzi growth-3 inactive | 3T3 cytotox inactive | 3T3 cytotox 2 inactive
COc1ccccc1-c1ccc2c(c1)O[C@@H](CN(C)CC1CCOCC1)[C@@H](C)CN([C@@H](C)CO)S2(=O)=O	none (no result: T cruzi growth-1)
C[C@H](CO)N1C[C@H](C)[C@@H](CN(C)Cc2ccc3c(c2)OCO3)Oc2c(NS(=O)(=O)c3ccc(Cl)cc3)cccc2C1=O	none (no result: T cruzi growth-1)
COc1ccc(NC(=O)N(C)C[C@H]2Oc3ccc(NC(=O)Nc4ccccc4)cc3CC(=O)N([C@@H](C)CO)C[C@H]2C)cc1	none
COCC(=O)N1CC2(C1)CN(Cc1cc(F)ccc1F)[C@@H](CO)c1[nH]c3cc(OC)ccc3c12	none (no result: T cruzi growth-1)
CCCN(C)C[C@H]1OCCCC[C@H](C)Oc2ccc(NC(=O)Nc3ccc(C(F)(F)F)cc3)cc2C(=O)N([C@@H](C)CO)C[C@H]1C	none
CCCC#Cc1ccc([C@@H]2[C@@H](CO)N3CCCCN(C(=O)c4ccc5c(c4)OCO5)C[C@@H]23)cc1	T cruzi growth-1 122 | T cruzi growth-2 107 | T cruzi growth-3 inactive | 3T3 cytotox 38 | 3T3 cytotox 2 102
C[C@H](CO)N1C[C@H](C)[C@@H](CN(C)Cc2ccc3c(c2)OCO3)OCCCC[C@H](C)Oc2ccc(N(C)C)cc2C1=O	none (no result: T cruzi growth-1)
COc1ccccc1-c1ccc([C@H]2[C@@H](CO)N(C(=O)C3CC3)[C@H]2C#N)cc1	T cruzi growth-1 103 | T cruzi growth-2 inactive | T cruzi growth-3 inactive | 3T3 cytotox inactive | 3T3 cytotox 2 inactive
Cc1ccccc1S(=O)(=O)NCC[C@H]1CC[C@H](NC(=O)C2CCC2)[C@@H](CO)O1	none (no result: T cruzi growth-1)
CC(C)C#Cc1ccc([C@H]2[C@H](CO)N3CCCCN(C(=O)Nc4ccccc4)C[C@@H]23)cc1	none
C[C@@H]1CN([C@H](C)CO)S(=O)(=O)c2ccc(C3=CCCCC3)cc2O[C@H]1CN(C)Cc1ccncc1	T cruzi growth-1 118.5 | T cruzi growth-2 inactive | T cruzi growth-3 98.5 | 3T3 cytotox 66.6 | 3T3 cytotox 2 104.1
CN1C(=O)c2cc(NC(=O)Cc3cccs3)ccc2OC[C@H]2O[C@H](CC(=O)N[C@@H]3CCN(Cc4ccccc4)C3)CC[C@@H]21	none (no result: Pf Dd2 inh)
COc1ccc(NC(=O)Nc2ccc3c(c2)C(=O)N([C@@H](C)CO)C[C@@H](C)[C@H](CN(C)C(=O)Nc2ccc(C(F)(F)F)cc2)OCCCC[C@H](C)O3)cc1	T cruzi growth-1 inconclusive | T cruzi growth-2 103 | T cruzi growth-3 100 | 3T3 cytotox inactive | 3T3 cytotox 2 inactive
COc1ccc(NC(=O)N(C)C[C@@H]2Oc3c(NC(=O)Nc4c(C)noc4C)cccc3C(=O)N([C@H](C)CO)C[C@@H]2C)cc1	none (no result: C diff growth)
